Screens as filed in PubChem.
Sfp inh – inhibitors of Bacillus subtilis Sfp phosphopantetheinyl transferase; Potency, µM, actives largely listed as inhibitors; Biochemical Sfp PPTase activity, qHTS; Q9F4F7; 3.5% of 310,000 active;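 further: the enzyme is Sfp with the accession as filed and its product quenches rhodamine fluorescence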
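Fluorescence-quenching assay with 15 nM Sfp, 5 uM rhodamine-CoA and 12.5 uM BHQ-2-labelled ybbR peptide in pH 7.6 Hepes/MgCl2 buffer. Enzyme was pre-incubated with compound for 15 min at room temperature. Rate was taken from the 30-min fluorescence change (525/598 nm).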
G9a block – inhibitors of human histone lysine methyltransferase G9a; Q96KQ7; G9a H3K9 monomethylation, AlphaScreen, 2 h; Potency, µM (top dose mostly 102 µM), hits mostly inhibitors; 8.8% of 350,000 active; AID 504332; further: nearly all actives have a fitted effect of over 75% in size
Target sequence (Q96KQ7 913-1193 limits assumed): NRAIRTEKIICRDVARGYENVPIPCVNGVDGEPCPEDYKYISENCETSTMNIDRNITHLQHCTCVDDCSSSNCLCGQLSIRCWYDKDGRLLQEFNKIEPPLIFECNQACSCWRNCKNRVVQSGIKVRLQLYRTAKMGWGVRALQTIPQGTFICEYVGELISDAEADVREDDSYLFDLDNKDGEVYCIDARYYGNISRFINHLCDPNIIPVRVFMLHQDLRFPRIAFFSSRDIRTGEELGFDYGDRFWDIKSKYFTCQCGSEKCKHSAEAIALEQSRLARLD
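Compounds were preincubated with 20 nM G9a for 15 min, after which biotinylated H3K9 peptide (500 nM) and SAM (20 uM) started a 2 h room-temperature reaction. Monomethylated product was quantified by antibody-based AlphaScreen chemiluminescence.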
JMJD2A Tudor – inhibitors of human JMJD2A Tudor domain; 4.4% of 390,000 active; AID 504339; AlphaScreen JMJD2A-Tudor / H3K4me3 peptide binding; O75164; Potency, µM (titrated, usually from 114 µM), most hits filed as inhibitors; further: nearly all actives have a fitted effect of over 50% in size
HP1b chromo inh – inhibitors of HP1-beta chromodomain binding to methylated histone tails | P83916 | AlphaScreen HP1-beta / biotin-H3K9me3 peptide binding | Potency, µM (highest dose often 114 µM), usual class: inhibitors | 0.56% of 390,000 active; further: nearly all actives have a fitted effect of over 70% in size
Target sequence (P83916 whole entry, looked up): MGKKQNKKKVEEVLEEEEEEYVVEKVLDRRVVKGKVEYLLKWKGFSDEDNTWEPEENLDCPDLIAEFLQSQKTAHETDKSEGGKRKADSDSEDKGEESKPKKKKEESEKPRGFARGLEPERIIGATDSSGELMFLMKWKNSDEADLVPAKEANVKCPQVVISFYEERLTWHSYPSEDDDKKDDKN
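Compound inhibition of the preformed complex between 50 nM HP1-beta and 50 nM biotinylated H3K9me3 peptide was read by AlphaScreen. Buffer was PBS pH 7.4 with 0.01% Tween-20. Incubations ran 30 min at room temperature, with 10 ug/mL donor/acceptor beads.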
BAZ2B block – BAZ2B (human) inhibition; Q9UIF8; AlphaScreen BAZ2B-H3K14Ac peptide displacement; Potency, µM (doses to about 114 µM), actives largely listed as inhibitors; 4.4% of 360,000 active; AID 504333; further: nearly all actives have a fitted effect of over 60% in size
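BAZ2B (50 nM) with biotin-H3(5-23)K14Ac peptide (50 nM) in PBS pH 7.4, 0.01% Tween-20, preformed 30 min, then compound 30 min at room temperature; top concentration 110uM. AlphaScreen streptavidin donor/nickel chelate acceptor beads (10 ug/mL final), 20 min dark, signal read.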
Each line names hits and unclear results; the compound was inactive in the other large screens. Only some compounds are listed: those with a hit (about 12% of all), similar ones and a draw of the others. The call rests on the fitted dose curve; in most records, active means well fitted curve in the direction sought with a large enough effect; inconclusive means small, poorly fitted or top-dose-only effect, or another doubt; inactive means no such curve, though single readings can be large; an effect the other way counts as inactive or inconclusive.

Cc1cc(C(=O)N/N=C/c2cc(Br)c(Br)o2)n[nH]1	Sfp inh inconclusive, G9a block 10µM, JMJD2A Tudor inconclusive
[O-]/C(=C(\C(=S)Nc1cccc2ccccc12)[n+]1cccc(CO)c1)c1ccc(Cl)s1	G9a block 39.8µM, JMJD2A Tudor inconclusive, BAZ2B block 31.6µM
O=C1C2CCCCC2C(=O)N1c1ccc(NC2CCN(Cc3ccccc3)CC2)c([N+](=O)[O-])c1 (configuration not stated)	G9a block inconclusive, JMJD2A Tudor 44.7µM, HP1b chromo inh inconclusive, BAZ2B block 39.8µM
CCOc1ccc(-c2csc(NC(=O)c3ccco3)n2)cc1	G9a block 39.8µM
COc1cc2c(cc1OC)C(CSc1ccccc1C(=O)O)=NC(C)(C)C2	G9a block inconclusive, JMJD2A Tudor inconclusive, BAZ2B block 79µM
CCOc1ccc(CCNC(=O)c2ccc3c(c2)c(C)c(C)n3C)cc1	G9a block inconclusive, JMJD2A Tudor inconclusive, BAZ2B block inconclusive (no result: Sfp inh)
CCOC(=O)/C(=C\c1cccc(O)c1)c1nc2sc(C)c(C)c2c(=O)[nH]1	Sfp inh 7.1µM, G9a block 3.2µM, JMJD2A Tudor 56µM, HP1b chromo inh 28µM
Cc1ccc(N=Nc2c(O)c3ccccc3[nH]c2=O)c(S(=O)(=O)N(C)C)c1	none (no result: G9a block, JMJD2A Tudor, HP1b chromo inh)
Nc1nc(SCC(=O)N2N=C3/C(=C\c4ccco4)CCCC3C2c2ccco2)n[nH]1 (configuration not stated)	JMJD2A Tudor inconclusive (no result: Sfp inh, G9a block, BAZ2B block)
Cc1c(C(=O)NCc2ccccc2Cl)sc2nc[nH]c(=O)c12	none (no result: Sfp inh)
CCn1c(CSc2n[nH]c(N)n2)nc2cc(C(=O)O)ccc21	Sfp inh 79µM, G9a block 40µM, JMJD2A Tudor inconclusive, BAZ2B block inconclusive
CCOc1ccc(/C(O)=C2/C(=O)C(=O)N(CCOCCO)C2c2cccnc2)cc1 (configuration not stated)	JMJD2A Tudor 79µM (no result: G9a block)
COc1ccc(O)c(/C=N/Nc2nc(C)cc(-c3ccccc3)n2)c1	JMJD2A Tudor 35.5µM, HP1b chromo inh inconclusive (no result: Sfp inh, G9a block, BAZ2B block)
CC(C)N(Cc1ccccc1)C(=O)Cn1ncc2c3ccccc3n(Cc3ccccc3)c2c1=O	none (no result: Sfp inh)
Cc1[nH]c(=O)[nH]c(=O)c1/C=N/NC(=O)[C@@H](N)CC(C)C	G9a block inconclusive, JMJD2A Tudor inconclusive, BAZ2B block 50µM
Cc1cccc(N(CC(=O)O)CC(=O)O)c1	G9a block 11.2µM
O=C(O)c1cccc(-c2noc(-c3ccccc3F)n2)c1	none (no result: Sfp inh, HP1b chromo inh, BAZ2B block)
N#Cc1c[nH]n2c(NC3CCCCC3)c(-c3ccc(F)cc3)nc12	none (no result: Sfp inh)
CCn1c(C(C)NC(=O)c2cccc(C)c2)n[nH]c1=S (configuration not stated)	G9a block 45µM
O=C1NC[C@H](Cc2ccccc2)N(CC2CCN(CC3CCCC3)CC2)C1=O	none (no result: Sfp inh, G9a block, BAZ2B block)
O=P1(O)Cc2ccccc2-c2ccccc21	none (no result: Sfp inh, G9a block, BAZ2B block)
C=CCn1sc(N)c(C(=O)OCC)c1=S	BAZ2B block inconclusive
Cc1c(C(=O)NCCN2CCOCC2)oc2ccccc12	none
O=C(N/N=C/c1ccc2cccnc2c1)c1ccco1	G9a block 28µM
CCOc1ccc(S(=O)(=O)NC(Cc2cnc[nH]2)C(=O)O)cc1 (configuration not stated)	G9a block 50µM, JMJD2A Tudor 16µM
CCC(=O)O[C@H](CC(=O)O)C[N+](C)(C)C	none (no result: G9a block, JMJD2A Tudor, HP1b chromo inh, BAZ2B block)
Cc1ccc(CN2CCN(/N=C\C(Br)=C\c3ccccc3)CC2)cc1	G9a block inconclusive, JMJD2A Tudor 45µM, HP1b chromo inh inconclusive, BAZ2B block inconclusive
O=C(CCn1c2c(c3ccccc31)CCCC2)NNC(=O)c1ccc([N+](=O)[O-])cc1	G9a block 16µM
O=C(O)C1CC=CCC1C(=O)Nc1cccc([N+](=O)[O-])c1 (configuration not stated)	G9a block inconclusive, BAZ2B block 89.1µM
CCOc1ccc(N=Nc2c(N)[nH][nH]c2=O)cc1	G9a block 3.5µM, JMJD2A Tudor 79µM, BAZ2B block inconclusive
O=C(NC(=S)NCc1ccc2c(c1)OCO2)c1ccccc1	G9a block inconclusive, BAZ2B block inconclusive
Nc1nc(SCC(=O)N2N=C3/C(=C/c4ccco4)CCCC3C2c2ccco2)n[nH]1 (configuration not stated)	G9a block inconclusive, BAZ2B block 50µM
Cc1nnc(-c2ccccc2)c(=O)n1/N=C/c1c(O)ccc2ccccc12	G9a block inconclusive, JMJD2A Tudor 56µM, BAZ2B block 25µM
O=S(=O)(Nc1nnc(C2CC2)s1)c1ccccc1	G9a block 50.1µM
O=c1[nH]c(C(Cl)Cl)nc2sc3c(c12)CCN(Cc1ccccc1)C3	G9a block 8.9µM, JMJD2A Tudor 79µM, BAZ2B block inconclusive
CCOC(=O)CSc1ccc(C(=O)N2CCN(C)CC2)cc1[N+](=O)[O-]	G9a block 44.7µM
O=C(C1CCN(S(=O)(=O)c2ccccc2)CC1)N1CCCCC1	none
O=C(O)c1ccc(N/N=C/c2ccncc2)cc1	none
CCOc1ccc(C(c2c(C)[nH]n(-c3ccccc3)c2=O)c2c(C)[nH]n(-c3ccccc3)c2=O)cc1OC	G9a block 8.9µM, JMJD2A Tudor inconclusive, HP1b chromo inh inconclusive, BAZ2B block inconclusive (no result: Sfp inh)
Cc1ccc2nc(SCC(=O)NC3CC3)[nH]c2c1	none
Cc1noc(C)c1C(=O)Nc1sc2c(c1C(N)=O)CCC2	none
Cc1cccc(-n2cnc3cc(C(=O)N4CCc5ccccc54)ccc32)c1	none
CCN(CC)c1cc(C)c2cc(NC(=O)c3ccccc3Cl)ccc2n1	none (no result: Sfp inh)
CC(=O)Nc1cc(NC(C)=O)cc(C(=O)OCC(=O)c2ccc3c(c2)OCO3)c1	G9a block 10µM (no result: Sfp inh)
O=C(N/N=C/c1ccc([N+](=O)[O-])o1)C1CCCC1	none
COc1ccc(OCC2CN3C(CCC(C)C3c3ccc(Br)cc3)C(=O)O2)cc1 (configuration not stated)	none (no result: G9a block, JMJD2A Tudor, HP1b chromo inh, BAZ2B block)
CCN1C[C@@H]2[C@@H]3C(=O)N(C)C(=O)[C@@H]3[C@](CC)(C(=O)OC)N2C1=NCc1ccccc1	none (no result: Sfp inh, G9a block, BAZ2B block)
COc1cc(OC)cc(-c2nnc(SCC(=O)N3CCC(C)CC3)o2)c1	G9a block 22µM (no result: Sfp inh)
CCOC(=O)c1ccc(S(=O)(=O)N2CCN(CC3CC=CCC3)CC2)cc1 (configuration not stated)	none
CCCCNc1nc(Oc2ccc(=O)n(C)n2)nc(N2CCOCC2)n1	none (no result: Sfp inh)
CCOc1ccc(NC(=O)NCc2ccc3c(c2)OCO3)cc1	none
O=C(O)Cc1sc(NCc2ccco2)nc1-c1ccccc1	Sfp inh 25µM, BAZ2B block inconclusive (no result: G9a block)
